# The supplement of paper PMC10849652
# Targets with a hit are over-represented here; the source holds about 7,900 in all. About 0.6% of all pairs of compound and target were hits. Values without a mark were called inactive.
# Experiments:
# Assay in all cases: log2 fold change, soluble protein after heating vs DMSO (PISA); higher = thermal stabilisation; K562 cells, 10 uM, 30 min; active = over 0.2 and 3.5 SD of the protein, either way, in both replicates (recomputed)
# [1] = compound: CC1=C(C=C(C=C1)NC(=O)C2=CC(=CC=C2)C(C)(C)C#N)NC3=CC4=C(C=C3)N=CN(C4=O)C
# Summary of the method: (§1)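 K562 cells at 2×10^6 cells/mL were exposed to 10 μM compound for 30 min, then aliquots were heated for 3 min across 48°C-58°C, pooled, and extracted in PBS containing 0.5% NP-40 at 4°C. The supernatant after 21,000xg for 90 min was taken as soluble protein and measured by TMTpro 16plex LC-MS/MS with channel sums equalised. Thermal stability is reported relative to control samples, with values from duplicates. Fold changes are given on a log2 scale.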
# [2] = compound: CC1=C(C=C(C=C1)NC(=O)C2=CC(=CC=C2)N(C)C)NC(=O)C3=CC=C(C=C3)O
# Summary of the method: as §1
# [3] = compound: CC1=CC=C(C=C1)SC2=C3C=C(SC3=CN=C2)C(=O)N
# Summary of the method: as §1
# [4] = compound: CC1=NC(=CC=C1)C2=C(N=C(N2)C(C)(C)C)C3=CC4=NC=CN=C4C=C3
# Summary of the method: as §1
# [5] = compound: CCCCN(Cc1ccc(C(=O)NO)cc1)C(=O)Nc1ccccc1 [Nexturastat A]
# Summary of the method: as §1
# [6] = compound: CCCS(=O)(=O)Nc1ccc(F)c(C(=O)c2c[nH]c3ncc(-c4ccc(Cl)cc4)cc23)c1F [vemurafenib]
# Summary of the method: as §1
# [7] = compound: CCCS(=O)(=O)Nc1ccc(F)c(C(=O)c2c[nH]c3ncc(Cl)cc23)c1F
# Summary of the method: as §1
# [8] = compound: CCCc1cc(C)[nH]c(=O)c1CNC(=O)c1cc(-c2ccnc(N3CCN(C)CC3)c2)cc2c1cnn2C(C)C
# Summary of the method: as §1
# [9] = compound: CCN(CC)Cc1ccc2cc(COC(=O)Nc3ccc(C(=O)NO)cc3)ccc2c1 [givinostat]
# Summary of the method: as §1
# [10] = compound: CCN(CCCOc1ccc2c(Nc3cc(CC(=O)Nc4cccc(F)c4)[nH]n3)ncnc2c1)CCOP(=O)(O)O [barasertib]
# Summary of the method: as §1
# Chain of UniProt P56556 (P56556 whole entry, looked up): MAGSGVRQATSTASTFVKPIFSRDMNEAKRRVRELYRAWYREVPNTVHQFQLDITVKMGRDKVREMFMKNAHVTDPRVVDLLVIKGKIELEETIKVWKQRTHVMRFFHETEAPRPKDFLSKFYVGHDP
# Chain of UniProt Q8NCF5 (Q8NCF5 whole entry, looked up): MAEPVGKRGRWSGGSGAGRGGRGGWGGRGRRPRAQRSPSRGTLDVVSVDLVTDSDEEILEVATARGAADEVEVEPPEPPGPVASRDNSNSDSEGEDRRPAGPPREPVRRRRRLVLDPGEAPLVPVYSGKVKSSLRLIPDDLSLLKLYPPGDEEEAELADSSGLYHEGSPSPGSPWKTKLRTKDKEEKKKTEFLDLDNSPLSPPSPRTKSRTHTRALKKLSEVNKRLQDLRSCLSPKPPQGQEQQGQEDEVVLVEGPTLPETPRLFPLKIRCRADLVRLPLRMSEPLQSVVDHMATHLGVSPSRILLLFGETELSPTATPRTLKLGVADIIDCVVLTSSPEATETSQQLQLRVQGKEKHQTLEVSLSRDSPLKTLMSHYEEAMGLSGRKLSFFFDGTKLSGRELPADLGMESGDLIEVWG
# Chain of UniProt Q00013 (Q00013 whole entry, looked up): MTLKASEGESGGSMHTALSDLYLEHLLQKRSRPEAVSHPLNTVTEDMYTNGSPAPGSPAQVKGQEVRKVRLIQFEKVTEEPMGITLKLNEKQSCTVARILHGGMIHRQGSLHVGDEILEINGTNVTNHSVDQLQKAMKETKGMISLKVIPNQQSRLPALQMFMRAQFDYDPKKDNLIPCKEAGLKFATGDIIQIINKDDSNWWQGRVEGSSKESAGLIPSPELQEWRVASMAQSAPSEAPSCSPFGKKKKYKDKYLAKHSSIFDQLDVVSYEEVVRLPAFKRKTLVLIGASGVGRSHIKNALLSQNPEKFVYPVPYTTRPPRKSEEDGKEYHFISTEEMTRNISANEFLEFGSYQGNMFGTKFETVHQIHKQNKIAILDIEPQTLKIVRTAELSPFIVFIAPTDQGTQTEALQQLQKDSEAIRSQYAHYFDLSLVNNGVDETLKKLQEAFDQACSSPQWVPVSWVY
# Chain of UniProt Q96MF7 (Q96MF7 whole entry, looked up): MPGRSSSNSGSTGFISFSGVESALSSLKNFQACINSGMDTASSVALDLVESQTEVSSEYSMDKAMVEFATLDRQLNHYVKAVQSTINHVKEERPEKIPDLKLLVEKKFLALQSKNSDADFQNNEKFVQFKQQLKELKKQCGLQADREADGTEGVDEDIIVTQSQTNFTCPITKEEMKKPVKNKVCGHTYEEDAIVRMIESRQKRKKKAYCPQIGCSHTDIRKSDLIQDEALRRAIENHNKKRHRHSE
# Chain of UniProt P19338 (P19338 whole entry, looked up): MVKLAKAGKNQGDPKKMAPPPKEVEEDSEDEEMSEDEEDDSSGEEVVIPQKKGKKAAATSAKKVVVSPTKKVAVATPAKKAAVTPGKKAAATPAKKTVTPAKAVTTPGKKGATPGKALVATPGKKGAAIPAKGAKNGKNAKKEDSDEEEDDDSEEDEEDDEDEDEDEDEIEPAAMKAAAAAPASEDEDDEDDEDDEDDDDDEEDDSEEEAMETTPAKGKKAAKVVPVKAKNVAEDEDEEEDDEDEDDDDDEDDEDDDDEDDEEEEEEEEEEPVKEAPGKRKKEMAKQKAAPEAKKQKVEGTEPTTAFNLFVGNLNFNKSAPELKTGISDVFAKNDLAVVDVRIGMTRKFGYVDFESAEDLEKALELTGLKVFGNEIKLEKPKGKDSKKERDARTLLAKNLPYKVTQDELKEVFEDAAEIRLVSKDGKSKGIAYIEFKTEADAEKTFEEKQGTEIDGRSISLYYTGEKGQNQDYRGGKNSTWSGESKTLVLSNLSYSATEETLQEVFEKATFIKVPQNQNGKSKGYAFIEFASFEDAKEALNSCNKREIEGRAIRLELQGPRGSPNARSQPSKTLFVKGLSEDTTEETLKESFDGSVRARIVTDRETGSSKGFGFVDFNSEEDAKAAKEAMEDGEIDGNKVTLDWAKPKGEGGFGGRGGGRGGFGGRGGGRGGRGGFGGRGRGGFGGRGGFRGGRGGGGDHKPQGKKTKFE
# Chain of UniProt O00567 (O00567 whole entry, looked up): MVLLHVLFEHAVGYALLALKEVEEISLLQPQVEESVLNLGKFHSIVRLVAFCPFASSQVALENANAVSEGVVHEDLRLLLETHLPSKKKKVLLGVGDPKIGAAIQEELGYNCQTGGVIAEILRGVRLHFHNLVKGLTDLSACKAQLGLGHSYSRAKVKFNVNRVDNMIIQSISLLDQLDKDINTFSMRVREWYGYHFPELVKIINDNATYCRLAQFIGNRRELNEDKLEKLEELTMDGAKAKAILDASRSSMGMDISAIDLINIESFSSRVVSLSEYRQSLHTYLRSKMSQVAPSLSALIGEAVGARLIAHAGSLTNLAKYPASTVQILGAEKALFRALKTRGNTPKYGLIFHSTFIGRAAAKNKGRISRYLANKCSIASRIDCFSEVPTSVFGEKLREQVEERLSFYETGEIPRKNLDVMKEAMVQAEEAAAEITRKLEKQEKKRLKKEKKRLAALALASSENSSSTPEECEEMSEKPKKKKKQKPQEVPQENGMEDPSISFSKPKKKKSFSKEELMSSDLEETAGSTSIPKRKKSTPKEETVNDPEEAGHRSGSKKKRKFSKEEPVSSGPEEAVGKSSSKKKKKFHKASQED
# Chain of UniProt P52948 (P52948 whole entry, looked up): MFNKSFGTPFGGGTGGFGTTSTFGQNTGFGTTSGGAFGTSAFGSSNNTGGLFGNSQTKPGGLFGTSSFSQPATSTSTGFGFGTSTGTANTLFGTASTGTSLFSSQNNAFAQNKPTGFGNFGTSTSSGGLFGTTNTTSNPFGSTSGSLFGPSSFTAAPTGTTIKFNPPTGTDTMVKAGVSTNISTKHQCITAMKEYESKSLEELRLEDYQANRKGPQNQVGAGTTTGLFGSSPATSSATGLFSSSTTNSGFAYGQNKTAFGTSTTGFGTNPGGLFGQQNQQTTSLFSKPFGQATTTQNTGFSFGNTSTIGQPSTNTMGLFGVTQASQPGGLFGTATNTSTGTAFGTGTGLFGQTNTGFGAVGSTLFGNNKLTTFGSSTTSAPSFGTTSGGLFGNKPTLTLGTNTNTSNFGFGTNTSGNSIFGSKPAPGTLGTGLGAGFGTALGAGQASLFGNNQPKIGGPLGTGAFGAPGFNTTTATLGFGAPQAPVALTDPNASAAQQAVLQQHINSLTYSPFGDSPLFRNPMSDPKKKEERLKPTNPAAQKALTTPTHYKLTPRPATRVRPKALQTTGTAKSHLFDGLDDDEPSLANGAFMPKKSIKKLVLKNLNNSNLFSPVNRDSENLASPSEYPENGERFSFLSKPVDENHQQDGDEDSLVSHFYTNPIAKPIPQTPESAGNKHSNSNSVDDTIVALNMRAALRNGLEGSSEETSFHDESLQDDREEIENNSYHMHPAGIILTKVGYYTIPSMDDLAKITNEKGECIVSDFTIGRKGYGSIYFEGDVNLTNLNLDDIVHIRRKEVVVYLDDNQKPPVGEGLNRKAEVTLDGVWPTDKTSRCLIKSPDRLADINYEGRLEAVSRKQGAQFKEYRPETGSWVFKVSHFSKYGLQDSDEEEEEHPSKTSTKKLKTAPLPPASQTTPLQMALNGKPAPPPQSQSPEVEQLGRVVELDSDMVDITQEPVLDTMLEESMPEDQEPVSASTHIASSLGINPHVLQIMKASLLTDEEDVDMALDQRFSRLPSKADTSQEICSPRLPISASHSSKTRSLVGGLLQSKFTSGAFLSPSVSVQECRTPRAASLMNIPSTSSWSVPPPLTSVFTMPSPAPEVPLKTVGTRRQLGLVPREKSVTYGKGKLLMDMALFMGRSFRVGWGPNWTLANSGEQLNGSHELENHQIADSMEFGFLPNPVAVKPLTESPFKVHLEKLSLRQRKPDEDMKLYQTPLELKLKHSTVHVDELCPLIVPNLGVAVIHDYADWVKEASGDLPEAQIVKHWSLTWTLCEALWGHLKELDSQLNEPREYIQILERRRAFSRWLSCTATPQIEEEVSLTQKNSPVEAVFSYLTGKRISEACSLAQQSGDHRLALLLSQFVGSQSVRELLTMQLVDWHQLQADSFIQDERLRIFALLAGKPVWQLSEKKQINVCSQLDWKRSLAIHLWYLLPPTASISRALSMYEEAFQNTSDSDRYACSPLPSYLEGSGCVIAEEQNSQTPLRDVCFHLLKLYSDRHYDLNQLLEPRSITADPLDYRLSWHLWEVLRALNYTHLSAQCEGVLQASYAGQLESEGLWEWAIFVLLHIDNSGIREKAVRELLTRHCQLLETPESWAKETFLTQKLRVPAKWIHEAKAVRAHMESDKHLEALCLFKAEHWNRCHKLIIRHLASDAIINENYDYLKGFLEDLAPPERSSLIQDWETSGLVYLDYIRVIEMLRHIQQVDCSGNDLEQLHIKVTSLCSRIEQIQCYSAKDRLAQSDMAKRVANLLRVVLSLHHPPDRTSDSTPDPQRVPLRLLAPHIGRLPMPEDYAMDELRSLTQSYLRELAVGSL
# Chain of UniProt Q9BRP4 (Q9BRP4 whole entry, looked up): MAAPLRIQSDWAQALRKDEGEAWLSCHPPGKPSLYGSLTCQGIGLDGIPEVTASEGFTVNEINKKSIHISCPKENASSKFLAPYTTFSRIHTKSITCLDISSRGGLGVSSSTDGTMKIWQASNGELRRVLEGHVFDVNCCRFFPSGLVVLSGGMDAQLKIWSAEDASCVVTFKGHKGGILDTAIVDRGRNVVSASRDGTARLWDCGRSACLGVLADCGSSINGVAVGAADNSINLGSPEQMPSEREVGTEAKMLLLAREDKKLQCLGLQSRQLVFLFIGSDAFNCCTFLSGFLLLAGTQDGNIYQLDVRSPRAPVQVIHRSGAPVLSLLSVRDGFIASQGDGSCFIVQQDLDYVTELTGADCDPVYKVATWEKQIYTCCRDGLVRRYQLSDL
# Chain of UniProt P49914 (P49914 whole entry, looked up): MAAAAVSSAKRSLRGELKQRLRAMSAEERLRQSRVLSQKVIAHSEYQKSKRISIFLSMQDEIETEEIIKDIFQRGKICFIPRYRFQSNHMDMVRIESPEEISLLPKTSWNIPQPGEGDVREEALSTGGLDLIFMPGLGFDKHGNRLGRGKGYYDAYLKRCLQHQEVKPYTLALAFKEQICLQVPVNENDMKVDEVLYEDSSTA
Target,log2 fold change [1],log2 fold change [2],log2 fold change [3],log2 fold change [4],log2 fold change [5],log2 fold change [6],log2 fold change [7],log2 fold change [8],log2 fold change [9],log2 fold change [10]
NDUFA12 (UniProt Q9UI09),0.022,-0.1,0.014,-0.028,-0.027,0.039,0.03,-0.044,0.114,0.056
OTULIN (UniProt Q96BN8),0.03,0.002,0.035,0.015,-0.17,-0.023,0.171,-0.018,0.039,0.105
NOL7 (UniProt Q9UMY1),-0.06,-0.055,-0.048,-0.193,0.214,-0.14,-0.121,0.088,0.031,-0.092
NCOR1 (UniProt O75376),-0.035,-0.075,-0.195,0.101,-0.079,0.01,-0.149,-0.079,0.014,-0.094
MYH10 isoform 3 (UniProt P35580),0.009,-0.033,0.019,0.07,-0.05,0.028,0.05,0,-0.003,0.038
NUP98 (UniProt P52948),-0.042,0.064,-0.003,0.031,0.061,0.037,0.068,0.036,0.081,0.037
NNT (UniProt Q13423),0.02,-0.004,0.004,0.058,-0.091,0.025,0.016,-0.023,0.001,0.01
NSMCE2 (UniProt Q96MF7),0.019,-0.052,0.006,0.056,0.064,-0.007,0.021,0.018,-0.076,0.078
NMT1 (UniProt P30419),-0.012,-0.006,-0.012,0.021,-0.036,-0.013,0,0.023,-0.284 (active),-0.015
NOP56 (UniProt O00567),-0.024,-0.001,-0.149,-0.136,0.127,-0.018,-0.065,0.003,0.096,-0.076
MRPL47 (UniProt Q9HD33),0.035,-0.045,-0.03,-0.078,0.139,-0.117,-0.097,0.073,0.052,-0.047
PAAF1 (UniProt Q9BRP4),-0.026,-0.005,0.016,0.003,-0.035,-0.028,0.019,-0.038,0.023,0.021
NDUFB8 (UniProt O95169),0.01,-0.068,0.023,0.024,0.045,0.099,-0.04,-0.025,-0.048,0.023
NCAPD2 (UniProt Q15021),0.057,-0.032,0.012,-0.013,0.058,0.119,0.041,0.101,0.077,0.03
NFATC3 (UniProt Q12968),0.067,-0.506,0,-0.055,0.047,-0.033,0.094,0.116,0.088,0.019
OSTM1 (UniProt Q86WC4),-0.051,-0.047,0,0.056,-0.033,0.017,0.093,-0.03,0.146,-0.023
NEDD4L (UniProt Q96PU5),0.015,-0.138,-0.046,0.01,-0.059,0.049,0.019,0.013,0.056,-0.021
NDUFA6 (UniProt P56556),0.029,-0.082,0.1,0.125,-0.067,0.04,0.198,-0.064,0.047,0.035
NCK1 (UniProt P16333),0.166,-0.068,0.208,0.102,0.12,0.031,0.116,0.08,0.211,0.189
NOP2 isoform 4 (UniProt P46087),-0.031,-0.062,-0.105,-0.264,0.2,-0.433,-0.051,0.172,0.178,-0.223
MRPS27 isoform 2 (UniProt Q92552),0.037,-0.022,0.006,0.039,0.151,0.064,0.035,0.051,0.055,-0.016
OGFOD1 (UniProt Q8N543),-0.013,-0.01,0.013,0.033,-0.061,-0.01,-0.006,0.006,-0.112,0.009
NT5DC1 (UniProt Q5TFE4),0.149,-0.018,-0.019,0.021,-0.068,-0.001,-0.016,-0.003,0.004,-0.039
NFATC2IP (UniProt Q8NCF5),-0.029,-0.026,0.028,0.013,0.007,-0.01,0.014,0.015,0.088,0.124
MPHOSPH10 (UniProt O00566),0.052,-0.01,-0.031,-0.079,0.098,-0.041,0.009,0.047,0.087,-0.107
MPP1 (UniProt Q00013),0.117,-0.052,0.043,0.025,0.002,0.029,0.04,0.053,0.062,0.034
MTHFS (UniProt P49914),0.047,-0.054,-0.01,0.047,-0.005,-0.017,0.01,-0.041,-0.063,0.009
NARS2 (UniProt Q96I59),-0.016,0.002,-0.011,0.019,-0.071,-0.01,0.038,-0.033,-0.076,0.002
NAA38 isoform 2 (UniProt Q9BRA0),0.018,0.041,0.018,-0.044,0.052,0.094,0.042,-0.129,0.066,-0.025
NCL (UniProt P19338),-0.017,-0.056,-0.077,-0.126,0.275,-0.139,-0.036,0.145,0.085,-0.101
